# Assay results as given in the supplement of paper PMC10037445.
# In all, about 2,900 compounds were measured (“IRF Lucia reporter activity, fold change vs agonist alone”: median about 0.9, highest 2% from about 2.8 on). This is one part of a sample in which the highest values are shown more often than they occur.
# Tests used:
# [1] = test system: RAW-Dual; assay: IRF Lucia reporter activity, fold change vs agonist alone; cytotoxicity flag (confluency mask): not cytotoxic; higher = enhanced IRF activity
# How it was run: (§1)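 Reporter activity is given as fold change relative to agonist-alone wells. To measure it, 50 nL of library stock was pin-tooled onto RAW-Dual macrophages (50,000 cells/well, DMEM, 384-well plates), a PRR agonist followed 1 h later, and cells stayed at 37 °C, 5% CO2. Twenty hours on, supernatant was assayed for IRF (QuantiLuc luminescence) and NF-κB (QuantiBlue, 620 nm absorbance), and wells under 70% of agonist-control IncuCyte confluency in both mask sets were marked cytotoxic.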
# [2] = test system: RAW-Dual; assay: IRF Lucia reporter activity, fold change vs agonist alone; higher = enhanced IRF activity; conditions: agonist: MPLA (TLR4) […]
# How it was run: as §1
# [3] = test system: RAW-Dual; assay: IRF Lucia reporter activity, fold change vs agonist alone; cytotoxicity flag (confluency mask): cytotoxic (confluency <70% of control); higher = enhanced IRF activity
# How it was run: as §1
# [4] = agonist: 3'3'-cGAMP (STING) 10 ug/mL
# [5] = library stock concentration (final ~1000-fold dilution): 10 mM, cytotoxicity flag (confluency mask): not cytotoxic
# [6] = library stock concentration (final ~1000-fold dilution): 10 mM, cytotoxicity flag (confluency mask): cytotoxic (confluency <70% of control)
structure (smiles),measurement,setting,value
O=C(CCc1ccc(O)cc1)c1c(O)cccc1OC1OC(CO)C(O)C(O)C1O (stereo unspecified) (library stock concentration (final ~1000-fold dilution): 10 mM),IRF Lucia reporter activity,[1]; [4],0.943
same,IRF Lucia reporter activity,[1]; agonist: LPS (TLR4) 0.1 ug/mL,0.918
O=C(CCc1ccc(O)cc1)c1c(O)cccc1OC1OC(CO)C(O)C(O)C1O (stereo unspecified),IRF Lucia reporter activity,[2]; [5],1.01
CC(c1ccc2nccn2c1)n1nnc2ncc(-c3cnn(C)c3)nc21 (stereo unspecified) (library stock concentration (final ~1000-fold dilution): 10 mM),IRF Lucia reporter activity,[1]; [4],0.953
same,IRF Lucia reporter activity,[1]; agonist: LPS (TLR4) 0.1 ug/mL,1.15
CN(C)CCSSCCNC(=O)C1CCN(C(=O)CSc2ccc(Cl)cc2)CC1.O=C(O)C(F)(F)F (library stock concentration (final ~1000-fold dilution): 10 mM),IRF Lucia reporter activity,[1]; [4],0.396
same,IRF Lucia reporter activity,[1]; agonist: LPS (TLR4) 0.1 ug/mL,0.778
CN(C)CCSSCCNC(=O)C1CCN(C(=O)CSc2ccc(Cl)cc2)CC1.O=C(O)C(F)(F)F,IRF Lucia reporter activity,[2]; [5],0.751
O=C1OC(COc2ccccc2[N+](=O)[O-])CC1Cc1ccccc1 (stereo unspecified) (library stock concentration (final ~1000-fold dilution): 10 mM),IRF Lucia reporter activity,[1]; [4],1.23
same,IRF Lucia reporter activity,[1]; agonist: LPS (TLR4) 0.1 ug/mL,1.23
O=c1cccccc1O (library stock concentration (final ~1000-fold dilution): 10 mM),IRF Lucia reporter activity,[1]; [4],0.664
same,IRF Lucia reporter activity,[1]; agonist: LPS (TLR4) 0.1 ug/mL,0.952
O=c1cccccc1O,IRF Lucia reporter activity,[2]; [5],1.24
NC(=O)c1cc(F)cc2c1C(=O)N(C1CCN(C3CCC(F)(F)CC3)CC1)C2 (library stock concentration (final ~1000-fold dilution): 10 mM),IRF Lucia reporter activity,[1]; [4],0.94
same,IRF Lucia reporter activity,[1]; agonist: LPS (TLR4) 0.1 ug/mL,0.923
O=C(Nc1nc2cccc(-c3ccc(CN4CCS(=O)(=O)CC4)cc3)n2n1)C1CC1 (library stock concentration (final ~1000-fold dilution): 10 mM),IRF Lucia reporter activity,[1]; [4],1.1
same,IRF Lucia reporter activity,[1]; agonist: LPS (TLR4) 0.1 ug/mL,3.4
CC1(C)CN(C(=O)c2ccc(-c3cccc4nc(NC(=O)C5CC5)nn34)cc2)C1,IRF Lucia reporter activity,[2]; [5],0.713
CC1(C)CN(C(=O)c2ccc(-c3cccc4nc(NC(=O)C5CC5)nn34)cc2)C1 (library stock concentration (final ~1000-fold dilution): 10 mM),IRF Lucia reporter activity,[1]; [4],0.308
same,IRF Lucia reporter activity,[1]; agonist: LPS (TLR4) 0.1 ug/mL,0.577
CNCCC=C1c2ccccc2CCc2ccccc21.Cl,IRF Lucia reporter activity,[2]; [6],1.38
CNCCC=C1c2ccccc2CCc2ccccc21.Cl (library stock concentration (final ~1000-fold dilution): 10 mM),IRF Lucia reporter activity,[3]; [4],0.464
same,IRF Lucia reporter activity,[3]; agonist: LPS (TLR4) 0.1 ug/mL,1.52
CN(C)c1ccc(O)c2c1CC1CC3C(N(C)C)C(O)=C(C(N)=O)C(=O)C3(O)C(O)=C1C2=O.Cl (stereo unspecified),IRF Lucia reporter activity,"[2]; library stock concentration (final ~1000-fold dilution): 2 mM water, cytotoxicity flag (confluency mask): not cytotoxic",1.28
CN(C)c1ccc(O)c2c1CC1CC3C(N(C)C)C(O)=C(C(N)=O)C(=O)C3(O)C(O)=C1C2=O.Cl (stereo unspecified) (library stock concentration (final ~1000-fold dilution): 2 mM water),IRF Lucia reporter activity,[1]; [4],1.09
same,IRF Lucia reporter activity,[1]; agonist: LPS (TLR4) 0.1 ug/mL,0.851
Cc1sc2c(c1C)C(c1ccc(Cl)cc1)=N[C@@H](CC(=O)NCCCCCCCCNC(=O)COc1cccc3c1C(=O)N(C1CCC(=O)NC1=O)C3=O)c1nnc(C)n1-2 (stereo partly specified) (library stock concentration (final ~1000-fold dilution): 10 mM),IRF Lucia reporter activity,[3]; [4],0.189
same,IRF Lucia reporter activity,[3]; agonist: LPS (TLR4) 0.1 ug/mL,0.244
CC(C)(O)c1ccccc1CCC(SCC1(CC(=O)O)CC1)c1cccc(/C=C/c2ccc3ccc(Cl)cc3n2)c1 (stereo unspecified),IRF Lucia reporter activity,[2]; [6],0.73
CC(C)(O)c1ccccc1CCC(SCC1(CC(=O)O)CC1)c1cccc(/C=C/c2ccc3ccc(Cl)cc3n2)c1 (stereo unspecified) (library stock concentration (final ~1000-fold dilution): 10 mM),IRF Lucia reporter activity,[3]; [4],0.492
same,IRF Lucia reporter activity,[3]; agonist: LPS (TLR4) 0.1 ug/mL,1.52
CCOC(=O)CCNc1cc(N2CCc3ccccc3CC2)nc(-c2ccccn2)n1.Cl (library stock concentration (final ~1000-fold dilution): 10 mM),IRF Lucia reporter activity,[1]; [4],1.03
same,IRF Lucia reporter activity,[1]; agonist: LPS (TLR4) 0.1 ug/mL,1.04
Cc1cccc(/C=N/Nc2cc(N3CCOCC3)nc(OCCc3ccccn3)n2)c1,IRF Lucia reporter activity,[2]; [5],3.08
Cc1cccc(/C=N/Nc2cc(N3CCOCC3)nc(OCCc3ccccn3)n2)c1 (library stock concentration (final ~1000-fold dilution): 10 mM),IRF Lucia reporter activity,[1]; [4],0.326
same,IRF Lucia reporter activity,[1]; agonist: LPS (TLR4) 0.1 ug/mL,2.84
CCOC(=O)CCNc1cc(N2CCc3ccccc3CC2)nc(-c2ccccn2)n1.Cl,IRF Lucia reporter activity,[2]; [5],1
CCC(NC(=O)C(C)NC)C(=O)N1CC(O)CC1Cc1c(-c2[nH]c3cc(F)ccc3c2CC2CC(O)CN2C(=O)C(CC)NC(=O)C(C)NC)[nH]c2cc(F)ccc12 (stereo unspecified) (library stock concentration (final ~1000-fold dilution): 10 mM),IRF Lucia reporter activity,[1]; [4],0.626
same,IRF Lucia reporter activity,[1]; agonist: LPS (TLR4) 0.1 ug/mL,0.632
CCC(NC(=O)C(C)NC)C(=O)N1CC(O)CC1Cc1c(-c2[nH]c3cc(F)ccc3c2CC2CC(O)CN2C(=O)C(CC)NC(=O)C(C)NC)[nH]c2cc(F)ccc12 (stereo unspecified),IRF Lucia reporter activity,[2]; [5],0.519
Cc1ccc(CN(CC(O)COc2cccc3[nH]ccc23)C(C)(C)C)cc1 (stereo unspecified) (library stock concentration (final ~1000-fold dilution): 10 mM),IRF Lucia reporter activity,[3]; [4],0.837
same,IRF Lucia reporter activity,[3]; agonist: LPS (TLR4) 0.1 ug/mL,1.9
Cc1cc(C(C)Nc2ccccc2C(=O)O)c2nc(N3CCOCC3)cc(=O)n2c1 (stereo unspecified),IRF Lucia reporter activity,[2]; [5],0.843
Cc1cc(C(C)Nc2ccccc2C(=O)O)c2nc(N3CCOCC3)cc(=O)n2c1 (stereo unspecified) (library stock concentration (final ~1000-fold dilution): 10 mM),IRF Lucia reporter activity,[1]; [4],1
same,IRF Lucia reporter activity,[1]; agonist: LPS (TLR4) 0.1 ug/mL,1.04
CC(O)CO.CCOc1ccc(Cc2cc(C3OC(CO)C(O)C(O)C3O)ccc2Cl)cc1.O (stereo unspecified) (library stock concentration (final ~1000-fold dilution): 10 mM),IRF Lucia reporter activity,[1]; [4],1.07
same,IRF Lucia reporter activity,[1]; agonist: LPS (TLR4) 0.1 ug/mL,1.03
CC(O)CO.CCOc1ccc(Cc2cc(C3OC(CO)C(O)C(O)C3O)ccc2Cl)cc1.O (stereo unspecified),IRF Lucia reporter activity,[2]; [5],1.05
CC(Cn1cnc2c(N)ncnc21)OCP(=O)(O)O (stereo unspecified) (library stock concentration (final ~1000-fold dilution): 10 mM),IRF Lucia reporter activity,[1]; [4],1
same,IRF Lucia reporter activity,[1]; agonist: LPS (TLR4) 0.1 ug/mL,1
CC(C)(C)C(=O)OCOP(=O)(COCCn1cnc2c(N)ncnc21)OCOC(=O)C(C)(C)C,IRF Lucia reporter activity,[2]; [5],2.95
CC(C)(C)C(=O)OCOP(=O)(COCCn1cnc2c(N)ncnc21)OCOC(=O)C(C)(C)C (library stock concentration (final ~1000-fold dilution): 10 mM),IRF Lucia reporter activity,[1]; [4],2.04
same,IRF Lucia reporter activity,[1]; agonist: LPS (TLR4) 0.1 ug/mL,2.36
CC(Cn1cnc2c(N)ncnc21)OCP(=O)(O)O (stereo unspecified),IRF Lucia reporter activity,[2]; [5],1.05
Nc1ncnc2c1ncn2C(C=O)OC(C=O)CO (stereo unspecified) (library stock concentration (final ~1000-fold dilution): 10 mM),IRF Lucia reporter activity,[1]; [4],0.427
same,IRF Lucia reporter activity,[1]; agonist: LPS (TLR4) 0.1 ug/mL,0.724
